# Test results taken from PubChem BioAssay (EPA / NIEHS).
# Results filed as inconclusive are left out. Active and inactive are the calls of the source. The calls were made as follows: active = hit-call score of the fitted dose curve at least 0.9, where 1 is the maximum; inconclusive = response in the unintended direction; inactive = score below 0.9.
# Legend:
# [1] = target: human Purinergic Receptor P2Y, P2RY1 (gene 5028) (UniProt P47900); assay: NVS_GPCR_hPY2: NovaScreen (NVS) G Protein-Coupled Receptor Assay for human Purinergic Receptor P2Y (AID 2283281)
# How it was run: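 Cell-free radioligand binding using U937-derived protein, 1 h after dosing, filter-based scintillation counting. Screened in duplicate at 25 uM; actives rerun as concentration-response up to 50 uM; loss of signal versus DMSO.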
# [2] = target: human Neurokinin, NK2 Receptor, TACR2 (gene 6865) (UniProt P21452); assay: NVS_GPCR_hNK2: NovaScreen (NVS) G Protein-Coupled Receptor Assay for human Neurokinin, NK2 Receptor (AID 2283278);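 also: actives reduce bound radioligand signal relative to DMSO baseline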
# How it was run: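 Radioligand binding on membranes from CHO cells expressing receptor, filter-based scintillation read 4 h after dosing. Initial duplicate screen at 25 uM, actives in concentration series; loss of signal versus DMSO.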
# [3] = target: human Thromboxane A2 Receptor (TXA2), TBXA2R (gene 6915) (UniProt P21731); assay: NVS_GPCR_hTXA2: NovaScreen (NVS) G Protein-Coupled Receptor Assay for human Thromboxane A2 Receptor (TXA2) (AID 2283282);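 also: actives reduce bound radioligand signal relative to DMSO baseline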
# How it was run: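 Screening ran at 25 uM in duplicate, with concentration series for confirmed actives. Each test measures radioligand binding to human platelet protein after 1 h, cell-free, using filter-based scintillation detection of signal loss relative to DMSO.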
# [4] = target: human Opioid Receptor Mu (Opiate Mu), OPRM1 (gene 4988) (UniProt P35372); assay: NVS_GPCR_hOpiate_mu: NovaScreen (NVS) G Protein-Coupled Receptor Assay for human Opioid Receptor Mu (Opiate Mu) (AID 2283290);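 also: hits lower bound tracer signal versus DMSO meaning displacement of the ligand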
# How it was run: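 Radioligand displacement binding on membranes from CHO cells expressing the receptor, 2.5 h after dosing, filter-based scintillation counting; loss of signal vs DMSO baseline. Screened in duplicate at 25 uM, actives then run in concentration series.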
# [5] = target: rat Adrenergic Receptor, Alpha 2 (Adra2), Non-selective Binding, Adra2a (gene 25083) (UniProt P22909); assay: NVS_GPCR_rAdra2_NonSelective: NovaScreen (NVS) G Protein-Coupled Receptor Assay for rat Adrenergic Receptor, Alpha 2 (Adra2), Non-selective Binding (AID 2283299)
# How it was run: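 Rat cortical membranes, radioligand competitive displacement read by filter-based scintillation counting 1.25 hours after dosing. Primary screen in duplicate at 25 uM; actives followed up in concentration series.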
# [6] = target: human Orphanin, Opioid Related Nociceptin Receptor 1 (ORL1), OPRL1 (gene 4987) (UniProt P41146); assay: NVS_GPCR_hORL1: NovaScreen (NVS) G Protein-Coupled Receptor Assay for human Orphanin, Opioid Related Nociceptin Receptor 1 (ORL1) (AID 2283283)
# How it was run: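 Filter-based radioligand displacement with receptor extracted from HEK293 cells, read 1 hour after dosing by scintillation counting. Duplicate single-point screen at 25 uM; qualifying chemicals then run in concentration-response to 50 uM, analysed relative to DMSO.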
# [7] = test system: 5-hydroxytryptamine receptor 2C (pig); assay: NVS_GPCR_p5HT2C: NovaScreen (NVS) G Protein-Coupled Receptor Assay for pig Serotonin, 5-Hydroxytryptamine Receptor 2C (5HT2C) (AID 2283288)
# How it was run: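 Pig choroid plexus membranes; radioligand competitive binding, filter-based scintillation counting, read 1 h after dosing. Primary screen in duplicate at 25 uM; actives then run as concentration series; loss of signal versus DMSO baseline.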
# [8] = target: Muscarinic acetylcholine receptor M2 (Homo sapiens) (UniProt P08172); assay: NVS_GPCR_hM2: NovaScreen (NVS) G Protein-Coupled Receptor Assay for human Muscarinic, M2 Receptor (AID 2283273)
# How it was run: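 CHO membrane prep, radioligand + test compound, 1 h; filtration, scintillation count. Screen 25 uM duplicate → conc. series for actives. Readout: decrease in binding vs DMSO control.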
# [9] = target: mouse Cholecystokinin, CCK2 Receptor (CCKB), Cckbr (gene 12426) (UniProt P56481); assay: NVS_GPCR_mCKKBCentral: NovaScreen (NVS) G Protein-Coupled Receptor Assay for mouse Cholecystokinin, CCK2 Receptor (CCKB) (AID 2283293)
# How it was run: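 Radioligand displacement binding on mouse forebrain membranes, 2 h exposure, filter-based scintillation counting. Primary screen in duplicate at 25 uM; actives (e.g. ≥30% inhibition) retested in concentration-response up to 50 uM; loss of binding signal relative to DMSO.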
# [10] = target: mouse Cholecystokinin, CCK1 Receptor (CCKA), Cckar (gene 12425) (UniProt O08786); assay: NVS_GPCR_mCCKAPeripheral: NovaScreen (NVS) G Protein-Coupled Receptor Assay for mouse Cholecystokinin, CCK1 Receptor (CCKA) (AID 2283285)
# How it was run: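 Radioligand competitive displacement on mouse pancreatic membranes, 2 h incubation; filter-based scintillation counting, loss of signal versus DMSO. Single-concentration screen at 25 uM in duplicate, actives retested in concentration-response up to 50 uM.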
# [11] = target: human Adrenergic, Beta 1 Receptor (Adrb1), ADRB1 (gene 153) (UniProt P08588); assay: NVS_GPCR_hAdrb1: NovaScreen (NVS) G Protein-Coupled Receptor Assay for human Adrenergic, Beta 1 Receptor (Adrb1) (AID 2283258)
# How it was run: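 Cell-free radioligand displacement on receptor from human neuroepithelioma cells; 2 h after dosing, filter-based scintillation counting. Primary screen in duplicate at 25 uM, actives retested in concentration series; loss of signal vs DMSO baseline.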
# [12] = target: human Adrenergic, Alpha 2c Receptor (Adra2C), ADRA2C (gene 152) (UniProt P18825); assay: NVS_GPCR_hAdra2C: NovaScreen (NVS) G Protein-Coupled Receptor Assay for human Adrenergic, Alpha 2c Receptor (Adra2C) (AID 2283259)
# How it was run: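 Radioligand binding on Sf9-expressed receptor membranes, 1 h after chemical dosing, filter-based scintillation read-out. Loss of binding fitted positively versus DMSO; primary duplicate screen at 25 uM, actives retested in concentration series.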
# [13] = target: human Dopamine Receptor D4.4 (DRD4.4), DRD4 (gene 1815) (UniProt P21917); assay: NVS_GPCR_hDRD4.4: NovaScreen (NVS) G Protein-Coupled Receptor Assay for human Dopamine Receptor D4.4 (DRD4.4) (AID 2283264)
# How it was run: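 Radioligand displacement on human DRD4.4 from CHO-derived membranes, 1 hour incubation, bound counts read by filtration and scintillation. Primary screen in duplicate at 25 uM; actives followed up in concentration series.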
# [14] = target: human Dopamine Receptor D2 (DRD2), DRD2 (gene 1813) (UniProt P14416); assay: NVS_GPCR_hDRD2s: NovaScreen (NVS) G Protein-Coupled Receptor Assay for human Dopamine Receptor D2 (DRD2) (AID 2283266)
# How it was run: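 Radioligand displacement used human DRD2 membranes extracted from CHO cells and was read by filter-based scintillation counting after 1.5 hours. Primary screening was in duplicate at 25 uM. Loss of signal versus DMSO was fitted, with concentration series in follow-up.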
# [15] = target: human Histamine 1 Receptor (H1), HRH1 (gene 3269) (UniProt P35367); assay: NVS_GPCR_hH1: NovaScreen (NVS) G Protein-Coupled Receptor Assay for human Histamine 1 Receptor (H1) (AID 2283268)
# How it was run: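 Cell-free radioligand displacement at human H1 receptor, 1 h, filter scintillation counting; primary screen 25 uM in duplicate, hits in concentration series; loss of binding fitted vs DMSO.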
# [16] = target: Muscarinic acetylcholine receptor M3 (Homo sapiens) (UniProt P20309); assay: NVS_GPCR_hM3: NovaScreen (NVS) G Protein-Coupled Receptor Assay for human Muscarinic, M3 Receptor (AID 2283272)
# How it was run: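 Radioligand displacement binding on human M3 receptor in CHO-derived membranes, 1 h incubation, filter-based scintillation counting. Primary screen in duplicate at 25 uM; actives followed up in concentration series; loss of signal versus DMSO.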
# [17] = target: Muscarinic acetylcholine receptor M5 (Homo sapiens) (UniProt P08912); assay: NVS_GPCR_hM5: NovaScreen (NVS) G Protein-Coupled Receptor Assay for human Muscarinic, M5 Receptor (AID 2283275)
# How it was run: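 Radioligand displacement on CHO-derived membrane preparations, 1 h, filter-based scintillation counting. Single-concentration duplicate screen at 25 uM; hits (e.g. 30% inhibition) retested in singleton concentration-response up to 50 uM. Loss of binding fitted versus DMSO.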
# [18] = target: human Opioid Receptor Delta 1 (Opiate D1), OPRD1 (gene 4985) (UniProt P41143); assay: NVS_GPCR_hOpiate_D1: NovaScreen (NVS) G Protein-Coupled Receptor Assay for human Opioid Receptor Delta 1 (Opiate D1) (AID 2283280)
# How it was run: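 Radioligand displacement on membranes from CHO cells expressing the receptor, read by filter scintillation counting 1 h after dosing. Duplicate single-point screen at 25 uM, then concentration series for actives; loss of signal versus DMSO.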
# [19] = test system: rat Adrenergic, Alpha 1B Receptor (Adra1B), gene 24173; assay: NVS_GPCR_rAdra1B: NovaScreen (NVS) G Protein-Coupled Receptor Assay for rat Adrenergic, Alpha 1B Receptor (Adra1B) (AID 2283297)
# How it was run: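 Rat liver membranes, radioligand displacement with filter-based scintillation detection, 1 h incubation. Primary screen in duplicate at 25 uM; actives retested in concentration series; activity relative to DMSO.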
# [20] = target: human Adrenergic, Beta 3 Receptor (Adrb3), ADRB3 (gene 155) (UniProt P13945); assay: NVS_GPCR_hAdrb3: NovaScreen (NVS) G Protein-Coupled Receptor Assay for human Adrenergic, Beta 3 Receptor (Adrb3) (AID 2283262)
# How it was run: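 Membranes from SK-N-MC cells pretreated with isoproterenol and 8-bromo-cAMP were used in a radioligand competitive displacement binding assay. Binding was read by filter-based scintillation counting 1 hour after dosing. Primary screening was in duplicate at 25 uM, with concentration series in follow-up.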
# Chain of human Neurokinin, NK2 Receptor, TACR2 (gene 6865) (P21452 whole entry, looked up): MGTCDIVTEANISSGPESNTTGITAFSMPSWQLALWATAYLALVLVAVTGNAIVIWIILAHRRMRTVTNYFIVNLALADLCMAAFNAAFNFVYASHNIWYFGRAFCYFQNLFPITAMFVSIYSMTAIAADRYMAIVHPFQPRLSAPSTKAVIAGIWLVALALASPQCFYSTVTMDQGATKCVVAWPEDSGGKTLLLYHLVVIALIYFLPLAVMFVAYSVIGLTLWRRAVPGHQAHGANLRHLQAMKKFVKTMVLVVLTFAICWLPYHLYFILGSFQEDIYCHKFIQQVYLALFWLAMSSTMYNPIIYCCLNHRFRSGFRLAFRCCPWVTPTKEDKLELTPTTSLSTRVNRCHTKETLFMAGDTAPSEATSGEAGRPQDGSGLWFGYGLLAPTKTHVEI
# Chain of Muscarinic acetylcholine receptor M2 (Homo sapiens) (P08172 whole entry, looked up): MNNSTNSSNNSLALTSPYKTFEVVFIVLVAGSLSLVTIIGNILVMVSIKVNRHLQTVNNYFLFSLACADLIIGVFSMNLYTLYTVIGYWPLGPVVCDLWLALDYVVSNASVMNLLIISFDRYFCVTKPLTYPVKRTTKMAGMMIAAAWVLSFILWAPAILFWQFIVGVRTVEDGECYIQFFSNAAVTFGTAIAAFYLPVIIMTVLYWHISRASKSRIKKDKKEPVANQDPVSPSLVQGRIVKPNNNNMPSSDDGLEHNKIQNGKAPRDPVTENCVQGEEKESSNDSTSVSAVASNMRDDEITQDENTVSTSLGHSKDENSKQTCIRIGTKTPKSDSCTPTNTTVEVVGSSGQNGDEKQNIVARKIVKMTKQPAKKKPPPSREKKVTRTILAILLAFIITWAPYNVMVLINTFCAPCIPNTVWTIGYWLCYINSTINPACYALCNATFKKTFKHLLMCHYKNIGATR
# Chain of human Opioid Receptor Mu (Opiate Mu), OPRM1 (gene 4988) (P35372 whole entry, looked up): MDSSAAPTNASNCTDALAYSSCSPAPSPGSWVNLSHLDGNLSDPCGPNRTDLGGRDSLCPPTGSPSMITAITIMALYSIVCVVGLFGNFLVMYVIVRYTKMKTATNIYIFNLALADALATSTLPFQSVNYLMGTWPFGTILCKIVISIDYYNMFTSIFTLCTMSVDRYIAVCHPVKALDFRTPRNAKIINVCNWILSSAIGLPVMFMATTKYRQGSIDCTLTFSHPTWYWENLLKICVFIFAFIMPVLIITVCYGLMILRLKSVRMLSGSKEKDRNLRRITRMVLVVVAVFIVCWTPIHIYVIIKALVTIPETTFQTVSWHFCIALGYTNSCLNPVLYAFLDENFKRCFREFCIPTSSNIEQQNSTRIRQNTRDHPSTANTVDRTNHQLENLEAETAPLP
# Chain of rat Adrenergic Receptor, Alpha 2 (Adra2), Non-selective Binding, Adra2a (gene 25083) (P22909 whole entry, looked up): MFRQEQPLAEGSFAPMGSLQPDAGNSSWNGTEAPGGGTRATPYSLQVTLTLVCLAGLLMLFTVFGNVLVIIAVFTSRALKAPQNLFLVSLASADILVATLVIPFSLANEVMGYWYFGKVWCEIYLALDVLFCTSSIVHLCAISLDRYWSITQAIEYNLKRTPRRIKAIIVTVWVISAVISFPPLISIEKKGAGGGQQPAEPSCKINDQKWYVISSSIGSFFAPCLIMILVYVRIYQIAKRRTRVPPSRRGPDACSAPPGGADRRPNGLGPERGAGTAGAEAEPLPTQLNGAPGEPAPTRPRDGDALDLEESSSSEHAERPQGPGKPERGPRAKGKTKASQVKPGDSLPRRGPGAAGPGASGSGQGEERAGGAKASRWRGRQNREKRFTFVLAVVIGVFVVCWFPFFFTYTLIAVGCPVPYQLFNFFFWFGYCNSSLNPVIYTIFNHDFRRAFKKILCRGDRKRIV
# Chain of human Thromboxane A2 Receptor (TXA2), TBXA2R (gene 6915) (P21731 whole entry, looked up): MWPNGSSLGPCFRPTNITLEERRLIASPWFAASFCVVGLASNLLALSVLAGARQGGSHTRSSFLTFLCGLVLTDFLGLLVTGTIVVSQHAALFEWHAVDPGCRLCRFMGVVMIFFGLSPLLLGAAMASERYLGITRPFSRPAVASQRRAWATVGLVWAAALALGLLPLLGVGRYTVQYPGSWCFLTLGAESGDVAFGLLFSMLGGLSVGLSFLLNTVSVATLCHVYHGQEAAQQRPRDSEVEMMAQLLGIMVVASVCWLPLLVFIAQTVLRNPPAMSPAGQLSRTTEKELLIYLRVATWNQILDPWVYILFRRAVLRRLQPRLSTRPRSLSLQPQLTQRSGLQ
# Chain of human Orphanin, Opioid Related Nociceptin Receptor 1 (ORL1), OPRL1 (gene 4987) (P41146 whole entry, looked up): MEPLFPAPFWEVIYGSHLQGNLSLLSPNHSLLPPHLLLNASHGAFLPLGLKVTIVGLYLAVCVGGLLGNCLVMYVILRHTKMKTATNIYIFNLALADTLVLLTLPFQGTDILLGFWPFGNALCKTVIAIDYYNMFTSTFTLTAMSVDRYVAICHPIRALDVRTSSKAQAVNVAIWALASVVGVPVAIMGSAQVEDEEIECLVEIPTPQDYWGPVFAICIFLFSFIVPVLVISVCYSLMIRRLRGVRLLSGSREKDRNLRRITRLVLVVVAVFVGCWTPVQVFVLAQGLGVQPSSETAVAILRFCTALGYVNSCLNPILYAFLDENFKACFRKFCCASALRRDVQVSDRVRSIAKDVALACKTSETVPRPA
# Chain of human Adrenergic, Beta 1 Receptor (Adrb1), ADRB1 (gene 153) (P08588 whole entry, looked up): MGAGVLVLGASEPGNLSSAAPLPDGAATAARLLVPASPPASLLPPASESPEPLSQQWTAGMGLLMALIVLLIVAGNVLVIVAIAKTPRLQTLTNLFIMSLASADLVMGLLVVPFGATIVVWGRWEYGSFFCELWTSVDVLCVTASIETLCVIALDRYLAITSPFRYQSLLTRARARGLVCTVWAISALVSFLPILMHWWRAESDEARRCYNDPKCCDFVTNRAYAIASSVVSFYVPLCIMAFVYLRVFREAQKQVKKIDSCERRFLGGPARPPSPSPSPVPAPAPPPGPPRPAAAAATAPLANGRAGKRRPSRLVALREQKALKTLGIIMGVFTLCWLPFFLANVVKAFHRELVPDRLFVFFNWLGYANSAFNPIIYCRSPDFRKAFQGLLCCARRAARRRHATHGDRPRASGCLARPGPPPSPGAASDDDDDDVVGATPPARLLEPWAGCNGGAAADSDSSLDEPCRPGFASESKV
# Chain of human Purinergic Receptor P2Y, P2RY1 (gene 5028) (P47900 whole entry, looked up): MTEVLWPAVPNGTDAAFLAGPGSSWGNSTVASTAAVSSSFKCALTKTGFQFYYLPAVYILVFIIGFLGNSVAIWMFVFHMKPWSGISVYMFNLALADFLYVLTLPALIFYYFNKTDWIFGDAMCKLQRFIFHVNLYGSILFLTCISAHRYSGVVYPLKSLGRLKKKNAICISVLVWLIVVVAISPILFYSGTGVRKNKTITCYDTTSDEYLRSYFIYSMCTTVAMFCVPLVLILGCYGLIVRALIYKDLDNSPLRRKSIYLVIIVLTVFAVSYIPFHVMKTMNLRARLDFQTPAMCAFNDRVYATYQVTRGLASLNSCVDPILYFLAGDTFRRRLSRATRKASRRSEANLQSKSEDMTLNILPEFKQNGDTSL
# Chain of Muscarinic acetylcholine receptor M5 (Homo sapiens) (P08912 whole entry, looked up): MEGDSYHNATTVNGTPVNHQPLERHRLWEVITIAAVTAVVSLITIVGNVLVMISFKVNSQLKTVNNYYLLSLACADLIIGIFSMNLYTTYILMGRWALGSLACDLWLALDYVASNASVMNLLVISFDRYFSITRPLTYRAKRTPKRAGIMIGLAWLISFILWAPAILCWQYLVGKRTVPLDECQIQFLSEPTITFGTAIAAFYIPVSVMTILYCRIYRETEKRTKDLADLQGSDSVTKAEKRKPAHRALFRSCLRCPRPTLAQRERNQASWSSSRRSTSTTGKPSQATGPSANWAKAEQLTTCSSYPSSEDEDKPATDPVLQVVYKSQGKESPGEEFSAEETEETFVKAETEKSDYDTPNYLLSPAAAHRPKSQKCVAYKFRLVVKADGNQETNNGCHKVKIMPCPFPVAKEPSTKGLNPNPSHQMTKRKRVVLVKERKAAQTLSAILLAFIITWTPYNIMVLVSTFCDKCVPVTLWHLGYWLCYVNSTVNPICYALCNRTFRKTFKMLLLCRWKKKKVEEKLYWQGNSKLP
# Chain of human Histamine 1 Receptor (H1), HRH1 (gene 3269) (P35367 whole entry, looked up): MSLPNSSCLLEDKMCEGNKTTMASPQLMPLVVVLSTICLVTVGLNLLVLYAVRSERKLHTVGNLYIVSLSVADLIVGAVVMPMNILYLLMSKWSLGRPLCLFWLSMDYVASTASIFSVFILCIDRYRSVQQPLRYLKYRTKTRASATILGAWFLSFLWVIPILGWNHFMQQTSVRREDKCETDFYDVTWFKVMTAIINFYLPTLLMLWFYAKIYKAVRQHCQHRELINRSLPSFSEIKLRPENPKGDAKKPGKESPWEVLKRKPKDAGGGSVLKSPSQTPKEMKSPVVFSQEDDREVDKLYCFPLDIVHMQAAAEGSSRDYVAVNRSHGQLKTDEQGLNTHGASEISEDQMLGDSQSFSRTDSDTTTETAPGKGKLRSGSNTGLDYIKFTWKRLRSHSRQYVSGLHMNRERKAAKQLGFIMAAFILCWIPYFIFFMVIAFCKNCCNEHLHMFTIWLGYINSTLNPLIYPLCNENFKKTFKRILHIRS
# Chain of human Adrenergic, Alpha 2c Receptor (Adra2C), ADRA2C (gene 152) (P18825 whole entry, looked up): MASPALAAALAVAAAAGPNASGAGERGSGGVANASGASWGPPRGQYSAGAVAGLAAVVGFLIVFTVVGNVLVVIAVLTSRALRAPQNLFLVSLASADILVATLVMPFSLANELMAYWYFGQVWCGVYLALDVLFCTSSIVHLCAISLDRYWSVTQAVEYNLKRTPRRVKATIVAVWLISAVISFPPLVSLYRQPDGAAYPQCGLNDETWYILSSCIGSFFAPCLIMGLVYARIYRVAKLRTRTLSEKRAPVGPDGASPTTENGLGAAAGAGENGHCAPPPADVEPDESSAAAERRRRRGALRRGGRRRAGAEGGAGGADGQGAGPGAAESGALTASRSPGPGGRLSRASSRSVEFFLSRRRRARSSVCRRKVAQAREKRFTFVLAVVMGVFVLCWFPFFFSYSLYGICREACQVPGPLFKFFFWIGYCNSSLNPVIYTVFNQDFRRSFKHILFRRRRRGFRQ
compound,measurement,setting,value
Cc1cc(Cl)ccc1OC(C)C(=O)O (configuration not stated),outcome,[1],inactive
[Cl][Sn]([c]1ccccc1)([c]1ccccc1)[c]1ccccc1,AC50,[2],2.13 µM (active)
same,AC50,[3],1.29 µM (active)
same,AC50,[4],0.664 µM (active)
same,AC50,[5],9.5 µM (active)
CN(C)C(=S)S,AC50,[2],4 µM (active)
same,AC50,[6],25 µM (active)
same,AC50,[4],6.66 µM (active)
CCOP(=O)(OCC)OC(=CCl)c1ccc(Cl)cc1Cl,AC50,[3],0.35 µM (active)
COc1ccccc1N,AC50,[5],25 µM (active)
OC(Cc1ccccc1Cl)(Cn1[nH]cnc1=S)C1(Cl)CC1 (configuration not stated),AC50,[2],15.3 µM (active)
COC(=O)Nc1cccc(OC(=O)Nc2cccc(C)c2)c1,AC50,[7],25 µM (active)
CCCCCCCCCCCCN(C)C,AC50,[8],22.6 µM (active)
Oc1c(Cl)cc(Cl)cc1Cl,outcome,[9],inactive
CCOP(=O)(OCC)SCCSCC,outcome,[4],inactive
O=C(O)COc1cc(Cl)c(Cl)cc1Cl,outcome,[3],inactive
Oc1cc(Cl)c(Cl)cc1Cl,AC50,[7],10.2 µM (active)
O=C1C=CC(=O)c2ccccc21,AC50,[2],1.1 µM (active)
N#CCCC(Br)(C#N)CBr (configuration not stated),AC50,[3],0.594 µM (active)
same,AC50,[6],4.83 µM (active)
same,AC50,[4],20.6 µM (active)
CCOP(=S)(OCC)SCS(=O)(=O)C(C)(C)C,outcome,[3],inactive
OCCN(CCO)CCO,outcome,[8],inactive
O=S(=O)(C(Cl)(Cl)Cl)C(Cl)(Cl)Cl,AC50,[4],7.84 µM (active)
c1ccc2sc(SNC3CCCCC3)nc2c1,AC50,[2],0.0784 µM (active)
same,AC50,[3],1.12 µM (active)
Cc1ccc(OP(=O)(Oc2ccc(C)cc2C)Oc2ccc(C)cc2C)c(C)c1,AC50,[2],8.63 µM (active)
O=C(N[C@H]1CN2CCC1CC2)c1ccc2c(c1)OCCO2,outcome,[3],inactive
same,outcome,[10],inactive
Oc1ccc(Cc2ccc(O)cc2)cc1,outcome,[3],inactive
Oc1cccc(-c2ccccc2)c1,outcome,[3],inactive
BrCCCCBr,outcome,[8],inactive
CCN(N=O)C(N)=O,outcome,[2],inactive
CCCCCCCCCCCCc1cccc(S(=O)(=O)O)c1,AC50,[11],9.54 µM (active)
same,AC50,[12],6.82 µM (active)
same,AC50,[13],13.6 µM (active)
same,AC50,[14],22.5 µM (active)
same,AC50,[15],25.4 µM (active)
same,AC50,[16],16.3 µM (active)
same,AC50,[17],28.4 µM (active)
same,outcome,[2],inactive
same,AC50,[18],11.8 µM (active)
same,outcome,[1],inactive
same,AC50,[3],8.31 µM (active)
same,AC50,[4],14.4 µM (active)
same,AC50,[19],22.5 µM (active)
O=c1oc2ccccc2c(O)c1C(CC(O)c1ccc(-c2ccc(Br)cc2)cc1)c1ccccc1 (configuration not stated),AC50,[2],23.9 µM (active)
same,AC50,[3],12.2 µM (active)
same,AC50,[4],13.7 µM (active)
CCC(C)(C#N)N=NC(C)(C#N)CC (configuration not stated),outcome,[5],inactive
CCOC(=O)CCN(SN(C)C(=O)Oc1cccc2c1OC(C)(C)C2)C(C)C,outcome,[2],inactive
Nc1ccc(N)cc1,AC50,[8],9.36 µM (active)
same,AC50,[2],5.13 µM (active)
C[N+](C)(C)Cc1ccccc1,AC50,[5],31.5 µM (active)
O=C(O)C1(c2ccc3c(c2)OC[C@H](Cc2ccc(-c4ccccc4)cc2)[C@H]3O)CCCC1,AC50,[11],25 µM (active)
same,outcome,[20],inactive
CCOC(=O)C(SP(=S)(OC)OC)c1ccccc1 (configuration not stated),outcome,[2],inactive
